# Experimental data published in paper PMC7862700, “An all-to-all approach to the identification of sequence-specific readers for epigenetic DNA modifications on cytosine”.
# Assays:
# Experiment in all cases: DAPPL (digital affinity profiling via proximity ligation, sequencing); 10 mM Tris-HCl pH 7.5, 50 mM NaCl, 1 mM DTT, 4% glycerol, room temperature, 30 min; GST-TFs on glutathione beads, 16-mer random dsDNA library, 0.1% formaldehyde crosslink after washing; high values mean tight binding
# FLI1 = target: T1, FLI1 (Homo sapiens, UniProt Q01543 1-452); settings: protein: recombinant; tags: N-terminal GST; dsDNA, one strand shown
# T1 sequence: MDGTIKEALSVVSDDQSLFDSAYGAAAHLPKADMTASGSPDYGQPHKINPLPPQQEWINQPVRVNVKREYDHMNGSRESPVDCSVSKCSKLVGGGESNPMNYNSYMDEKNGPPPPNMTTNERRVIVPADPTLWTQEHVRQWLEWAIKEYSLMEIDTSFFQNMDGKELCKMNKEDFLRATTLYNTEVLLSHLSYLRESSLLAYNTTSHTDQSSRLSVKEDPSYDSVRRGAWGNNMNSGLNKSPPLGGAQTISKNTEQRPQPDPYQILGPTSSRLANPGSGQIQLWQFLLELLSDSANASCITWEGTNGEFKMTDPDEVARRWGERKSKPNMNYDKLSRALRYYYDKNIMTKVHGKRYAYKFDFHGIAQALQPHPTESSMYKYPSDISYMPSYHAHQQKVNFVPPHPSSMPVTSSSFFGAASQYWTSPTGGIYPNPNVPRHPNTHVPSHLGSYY
# Procedure, shortened: (§1)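 Each value of binding signal is a hexamer's read frequency for a factor divided by the same hexamer's frequency in the tag-only sample. Barcoded, bead-captured GST fusions of human transcription factors made in yeast were pooled with that sample and incubated with 200 nmole of a random double-stranded 16-mer DNA library in Tris/NaCl/DTT/glycerol buffer at room temperature for 30 min. Washing, 0.1% formaldehyde crosslinking, proximity ligation, PCR and Illumina NextSeq500 sequencing followed.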
# ELK1 = target: T2, ELK1 (Homo sapiens, UniProt P19419 1-428); settings: protein: recombinant; tags: N-terminal GST; dsDNA, one strand shown
# T2 sequence: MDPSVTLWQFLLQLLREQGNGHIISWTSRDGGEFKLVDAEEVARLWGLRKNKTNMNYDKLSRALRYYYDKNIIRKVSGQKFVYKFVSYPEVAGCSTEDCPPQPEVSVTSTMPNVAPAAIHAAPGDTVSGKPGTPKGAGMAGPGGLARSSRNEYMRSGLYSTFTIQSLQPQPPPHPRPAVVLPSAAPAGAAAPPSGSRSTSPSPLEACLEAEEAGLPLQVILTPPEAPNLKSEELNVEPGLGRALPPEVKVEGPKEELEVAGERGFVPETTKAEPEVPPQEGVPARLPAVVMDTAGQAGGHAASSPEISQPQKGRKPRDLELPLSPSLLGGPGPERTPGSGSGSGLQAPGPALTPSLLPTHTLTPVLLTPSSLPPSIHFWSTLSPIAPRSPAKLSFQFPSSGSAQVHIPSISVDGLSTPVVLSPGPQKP
# Procedure, shortened: as §1
# GABPA = target: T3, GABPA (Homo sapiens, UniProt Q06546 1-454); settings: protein: recombinant; tags: N-terminal GST; dsDNA, one strand shown
# T3 sequence: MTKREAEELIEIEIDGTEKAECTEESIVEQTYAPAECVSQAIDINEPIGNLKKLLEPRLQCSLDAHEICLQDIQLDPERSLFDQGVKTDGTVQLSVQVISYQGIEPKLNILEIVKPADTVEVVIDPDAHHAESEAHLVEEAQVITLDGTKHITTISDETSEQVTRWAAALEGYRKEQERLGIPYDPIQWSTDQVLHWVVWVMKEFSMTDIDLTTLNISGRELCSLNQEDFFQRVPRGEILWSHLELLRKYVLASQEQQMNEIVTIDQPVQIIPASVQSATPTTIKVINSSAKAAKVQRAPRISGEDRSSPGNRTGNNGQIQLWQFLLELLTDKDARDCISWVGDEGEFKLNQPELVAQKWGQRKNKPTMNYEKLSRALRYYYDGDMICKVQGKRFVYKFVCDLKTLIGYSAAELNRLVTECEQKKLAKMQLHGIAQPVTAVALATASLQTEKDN
# Procedure, shortened: as §1
# ERG = target: T4, ERG (Homo sapiens, UniProt P11308 1-479); settings: protein: recombinant; tags: N-terminal GST; dsDNA, one strand shown
# T4 sequence: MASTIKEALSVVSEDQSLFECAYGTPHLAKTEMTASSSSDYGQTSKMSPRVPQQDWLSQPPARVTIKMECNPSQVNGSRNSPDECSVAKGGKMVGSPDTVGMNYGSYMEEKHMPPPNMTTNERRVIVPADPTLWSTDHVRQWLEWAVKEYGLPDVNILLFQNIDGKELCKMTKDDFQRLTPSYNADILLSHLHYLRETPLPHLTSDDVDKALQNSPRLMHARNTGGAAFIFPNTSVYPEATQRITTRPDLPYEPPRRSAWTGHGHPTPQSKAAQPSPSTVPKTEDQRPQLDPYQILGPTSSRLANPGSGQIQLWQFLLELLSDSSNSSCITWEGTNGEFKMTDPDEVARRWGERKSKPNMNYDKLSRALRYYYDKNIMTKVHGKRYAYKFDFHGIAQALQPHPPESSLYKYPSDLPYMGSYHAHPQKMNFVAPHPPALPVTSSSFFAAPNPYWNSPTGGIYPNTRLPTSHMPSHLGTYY
# Procedure, shortened: as §1
# ELF1 = ELF1 (Homo sapiens, UniProt P32519 1-619); settings: protein: recombinant; tags: N-terminal GST; dsDNA, one strand shown
# Procedure, shortened: as §1
# EHF = target: T5, EHF (Homo sapiens, UniProt Q9NZC4 1-300); settings: protein: recombinant; tags: N-terminal GST; dsDNA, one strand shown
# T5 sequence: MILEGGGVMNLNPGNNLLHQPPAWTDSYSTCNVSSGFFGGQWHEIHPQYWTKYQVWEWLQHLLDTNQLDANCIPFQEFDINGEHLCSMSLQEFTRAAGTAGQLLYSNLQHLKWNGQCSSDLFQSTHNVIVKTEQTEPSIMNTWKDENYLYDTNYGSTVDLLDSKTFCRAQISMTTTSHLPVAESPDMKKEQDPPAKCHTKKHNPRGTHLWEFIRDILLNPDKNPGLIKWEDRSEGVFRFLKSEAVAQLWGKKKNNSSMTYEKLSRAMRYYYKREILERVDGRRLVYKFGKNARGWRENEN
# Procedure, shortened: as §1
# SPI1 = SPI1 (Homo sapiens, UniProt P17947 1-270); settings: protein: recombinant; tags: N-terminal GST; dsDNA, one strand shown
# Procedure, shortened: as §1
# SPIB = SPIB (Homo sapiens, UniProt Q01892 1-262); settings: protein: recombinant; tags: N-terminal GST; dsDNA, one strand shown
# Procedure, shortened: as §1
# ELK3 = target: T6, ELK3 (Homo sapiens, UniProt P41970 1-407); settings: protein: recombinant; tags: N-terminal GST; dsDNA, one strand shown
# T6 sequence: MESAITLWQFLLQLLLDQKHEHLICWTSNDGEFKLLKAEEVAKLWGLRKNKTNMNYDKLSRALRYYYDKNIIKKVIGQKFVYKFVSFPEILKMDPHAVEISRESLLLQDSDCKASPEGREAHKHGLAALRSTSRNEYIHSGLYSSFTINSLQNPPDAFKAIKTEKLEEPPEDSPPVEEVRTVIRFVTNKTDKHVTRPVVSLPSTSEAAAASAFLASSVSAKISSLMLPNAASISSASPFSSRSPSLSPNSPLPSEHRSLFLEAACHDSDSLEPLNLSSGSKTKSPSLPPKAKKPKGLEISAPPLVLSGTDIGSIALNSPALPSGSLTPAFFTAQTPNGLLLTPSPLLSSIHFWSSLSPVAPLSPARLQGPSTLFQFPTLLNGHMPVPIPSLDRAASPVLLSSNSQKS
# Procedure, shortened: as §1
# FEV = target: T7, FEV (Homo sapiens, UniProt Q99581 1-238); settings: protein: recombinant; tags: N-terminal GST; dsDNA, one strand shown
# T7 sequence: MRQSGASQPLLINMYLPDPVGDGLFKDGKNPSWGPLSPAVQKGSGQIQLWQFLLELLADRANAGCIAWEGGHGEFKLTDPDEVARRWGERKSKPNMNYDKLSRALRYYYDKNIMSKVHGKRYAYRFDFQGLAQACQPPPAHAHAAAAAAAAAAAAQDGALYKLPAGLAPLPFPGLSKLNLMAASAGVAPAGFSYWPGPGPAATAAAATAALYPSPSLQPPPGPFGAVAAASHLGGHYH
# Procedure, shortened: as §1
# ETV5 = ETV5 (Homo sapiens, UniProt P41161 1-510); settings: protein: recombinant; tags: N-terminal GST; dsDNA, one strand shown
# Procedure, shortened: as §1
# HSF1 = HSF1 (Homo sapiens, UniProt Q00613 1-529); settings: protein: recombinant; tags: N-terminal GST; chain copies: 3; dsDNA, one strand shown
# Procedure, shortened: as §1
# SPIC = target: T8, SPIC (Homo sapiens, UniProt Q8N5J4 1-248); settings: protein: recombinant; tags: N-terminal GST; dsDNA, one strand shown
# T8 sequence: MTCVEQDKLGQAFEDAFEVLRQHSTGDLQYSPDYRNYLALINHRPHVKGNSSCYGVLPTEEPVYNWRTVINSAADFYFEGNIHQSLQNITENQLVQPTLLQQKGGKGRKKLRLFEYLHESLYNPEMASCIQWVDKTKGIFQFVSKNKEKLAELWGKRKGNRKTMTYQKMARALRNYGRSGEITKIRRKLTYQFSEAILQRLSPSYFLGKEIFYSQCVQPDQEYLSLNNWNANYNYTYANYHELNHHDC
# Procedure, shortened: as §1
# ELF4 = ELF4 (Homo sapiens, UniProt Q99607 1-663); settings: protein: recombinant; tags: N-terminal GST; dsDNA, one strand shown
# Procedure, shortened: as §1
# ELK4 = target: T9, ELK4 (Homo sapiens, UniProt P28324-2 1-405); settings: protein: recombinant; tags: N-terminal GST; dsDNA, one strand shown
# T9 sequence: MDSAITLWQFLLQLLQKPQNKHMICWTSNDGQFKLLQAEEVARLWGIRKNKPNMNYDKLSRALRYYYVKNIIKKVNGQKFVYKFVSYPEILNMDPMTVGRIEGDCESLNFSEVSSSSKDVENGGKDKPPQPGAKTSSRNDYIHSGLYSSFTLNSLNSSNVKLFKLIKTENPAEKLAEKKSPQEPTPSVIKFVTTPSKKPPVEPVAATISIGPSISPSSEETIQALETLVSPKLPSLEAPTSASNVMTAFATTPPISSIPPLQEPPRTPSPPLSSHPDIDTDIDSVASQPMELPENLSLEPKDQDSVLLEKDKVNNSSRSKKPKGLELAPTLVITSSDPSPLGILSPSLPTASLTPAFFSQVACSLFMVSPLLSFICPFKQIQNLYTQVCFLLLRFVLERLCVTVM
# Procedure, shortened: as §1
# ETV2 = target: T10, ETV2 (Homo sapiens, UniProt O00321 1-342); settings: protein: recombinant; tags: N-terminal GST; dsDNA, one strand shown
# T10 sequence: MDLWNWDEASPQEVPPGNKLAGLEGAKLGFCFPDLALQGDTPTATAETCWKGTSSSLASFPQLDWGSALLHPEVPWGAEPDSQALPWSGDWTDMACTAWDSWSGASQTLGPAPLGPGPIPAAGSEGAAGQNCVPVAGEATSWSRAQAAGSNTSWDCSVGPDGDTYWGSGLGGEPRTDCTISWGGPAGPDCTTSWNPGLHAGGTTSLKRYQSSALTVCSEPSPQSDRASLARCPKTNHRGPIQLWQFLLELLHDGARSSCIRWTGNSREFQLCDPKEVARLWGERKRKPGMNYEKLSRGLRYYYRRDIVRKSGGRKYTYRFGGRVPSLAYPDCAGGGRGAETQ
# Procedure, shortened: as §1
# ELF3 = target: T11, ELF3 (Homo sapiens, UniProt P78545 1-371); settings: protein: recombinant; tags: N-terminal GST; dsDNA, one strand shown
# T11 sequence: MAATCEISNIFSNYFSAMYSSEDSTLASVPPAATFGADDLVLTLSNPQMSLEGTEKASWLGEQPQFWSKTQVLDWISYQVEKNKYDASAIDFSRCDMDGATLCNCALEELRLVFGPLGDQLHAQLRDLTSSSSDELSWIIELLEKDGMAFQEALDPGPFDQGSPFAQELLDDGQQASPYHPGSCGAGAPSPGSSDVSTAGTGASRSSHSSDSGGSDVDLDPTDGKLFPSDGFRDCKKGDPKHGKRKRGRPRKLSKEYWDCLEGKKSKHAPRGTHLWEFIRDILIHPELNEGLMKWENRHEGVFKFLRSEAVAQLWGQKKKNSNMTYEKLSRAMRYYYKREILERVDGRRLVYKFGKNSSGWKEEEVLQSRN
# Procedure, shortened: as §1
# CRX = CRX (Homo sapiens, UniProt O43186 1-299); settings: protein: recombinant; tags: N-terminal GST; dsDNA, one strand shown
# Procedure, shortened: as §1
# ETV1 = ETV1 (Homo sapiens, UniProt P50549 1-477); settings: protein: recombinant; tags: N-terminal GST; dsDNA, one strand shown
# Procedure, shortened: as §1
# HSF1, sequence (Q00613 whole entry): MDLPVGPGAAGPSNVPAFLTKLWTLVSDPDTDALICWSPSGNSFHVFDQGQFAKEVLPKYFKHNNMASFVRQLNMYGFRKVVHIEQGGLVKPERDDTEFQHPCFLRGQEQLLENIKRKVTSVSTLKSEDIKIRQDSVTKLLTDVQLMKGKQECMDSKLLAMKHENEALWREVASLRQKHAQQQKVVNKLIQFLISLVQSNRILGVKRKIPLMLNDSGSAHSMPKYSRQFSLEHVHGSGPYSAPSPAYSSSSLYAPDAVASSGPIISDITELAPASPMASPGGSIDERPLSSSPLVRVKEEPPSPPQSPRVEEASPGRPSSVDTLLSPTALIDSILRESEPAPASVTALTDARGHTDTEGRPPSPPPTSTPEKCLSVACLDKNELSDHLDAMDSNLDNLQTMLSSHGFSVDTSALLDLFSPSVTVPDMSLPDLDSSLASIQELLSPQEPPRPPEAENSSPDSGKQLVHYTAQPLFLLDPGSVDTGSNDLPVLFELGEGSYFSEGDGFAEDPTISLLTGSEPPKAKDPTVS
# ELF1, sequence (P32519 whole entry): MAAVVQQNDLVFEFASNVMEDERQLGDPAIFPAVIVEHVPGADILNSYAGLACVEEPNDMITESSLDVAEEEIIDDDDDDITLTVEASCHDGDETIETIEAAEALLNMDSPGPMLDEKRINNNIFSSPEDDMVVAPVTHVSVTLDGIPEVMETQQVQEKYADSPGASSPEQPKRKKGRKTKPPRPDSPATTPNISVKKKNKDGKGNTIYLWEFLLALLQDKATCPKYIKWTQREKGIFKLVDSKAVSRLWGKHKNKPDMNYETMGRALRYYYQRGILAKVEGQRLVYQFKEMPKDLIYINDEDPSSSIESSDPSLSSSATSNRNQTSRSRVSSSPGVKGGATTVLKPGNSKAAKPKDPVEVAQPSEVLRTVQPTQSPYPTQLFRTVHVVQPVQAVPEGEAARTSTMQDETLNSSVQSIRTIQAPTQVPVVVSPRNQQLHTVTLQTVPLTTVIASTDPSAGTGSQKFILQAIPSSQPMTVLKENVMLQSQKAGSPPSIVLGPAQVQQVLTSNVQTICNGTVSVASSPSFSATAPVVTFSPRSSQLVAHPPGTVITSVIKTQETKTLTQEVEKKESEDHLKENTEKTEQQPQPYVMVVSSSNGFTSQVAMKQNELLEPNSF
# ETV1, sequence (P50549 whole entry): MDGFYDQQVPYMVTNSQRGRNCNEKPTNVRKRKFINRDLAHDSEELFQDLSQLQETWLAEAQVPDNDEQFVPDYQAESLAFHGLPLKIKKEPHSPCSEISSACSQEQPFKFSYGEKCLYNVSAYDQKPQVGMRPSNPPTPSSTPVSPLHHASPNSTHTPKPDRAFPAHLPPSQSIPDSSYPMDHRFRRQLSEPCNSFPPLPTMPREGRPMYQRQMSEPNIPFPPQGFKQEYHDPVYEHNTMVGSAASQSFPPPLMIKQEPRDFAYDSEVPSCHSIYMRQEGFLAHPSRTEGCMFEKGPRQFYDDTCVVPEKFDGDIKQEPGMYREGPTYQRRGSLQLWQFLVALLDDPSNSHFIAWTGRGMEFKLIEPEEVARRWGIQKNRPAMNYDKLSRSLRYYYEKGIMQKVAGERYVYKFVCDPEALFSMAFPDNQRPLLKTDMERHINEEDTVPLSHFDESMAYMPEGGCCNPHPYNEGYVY
# ELF4, sequence (Q99607 whole entry): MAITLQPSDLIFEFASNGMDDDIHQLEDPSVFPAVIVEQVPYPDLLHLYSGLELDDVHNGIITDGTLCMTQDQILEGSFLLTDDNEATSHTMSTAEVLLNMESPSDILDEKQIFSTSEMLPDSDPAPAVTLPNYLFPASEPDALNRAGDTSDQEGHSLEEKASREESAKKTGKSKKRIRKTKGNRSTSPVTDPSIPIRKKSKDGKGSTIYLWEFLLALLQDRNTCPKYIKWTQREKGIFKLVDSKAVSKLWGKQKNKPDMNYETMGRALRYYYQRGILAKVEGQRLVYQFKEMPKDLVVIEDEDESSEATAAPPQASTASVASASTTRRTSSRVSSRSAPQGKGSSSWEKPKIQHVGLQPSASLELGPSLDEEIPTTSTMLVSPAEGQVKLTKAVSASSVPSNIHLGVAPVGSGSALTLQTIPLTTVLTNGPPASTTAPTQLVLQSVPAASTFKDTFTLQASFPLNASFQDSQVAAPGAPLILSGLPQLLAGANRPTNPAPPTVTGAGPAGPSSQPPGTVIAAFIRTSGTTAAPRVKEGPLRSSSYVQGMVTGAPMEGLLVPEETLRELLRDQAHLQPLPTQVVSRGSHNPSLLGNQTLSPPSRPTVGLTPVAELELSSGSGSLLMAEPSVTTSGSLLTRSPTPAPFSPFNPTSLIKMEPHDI
# CRX, sequence (O43186 whole entry): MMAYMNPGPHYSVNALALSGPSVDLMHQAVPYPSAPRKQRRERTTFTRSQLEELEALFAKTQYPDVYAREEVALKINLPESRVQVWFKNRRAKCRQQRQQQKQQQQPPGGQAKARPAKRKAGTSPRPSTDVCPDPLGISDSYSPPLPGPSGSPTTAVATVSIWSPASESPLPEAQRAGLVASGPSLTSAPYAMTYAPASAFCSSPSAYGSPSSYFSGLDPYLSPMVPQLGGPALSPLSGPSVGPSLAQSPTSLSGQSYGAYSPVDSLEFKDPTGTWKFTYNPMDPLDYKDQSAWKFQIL
# SPIB, sequence (Q01892 whole entry): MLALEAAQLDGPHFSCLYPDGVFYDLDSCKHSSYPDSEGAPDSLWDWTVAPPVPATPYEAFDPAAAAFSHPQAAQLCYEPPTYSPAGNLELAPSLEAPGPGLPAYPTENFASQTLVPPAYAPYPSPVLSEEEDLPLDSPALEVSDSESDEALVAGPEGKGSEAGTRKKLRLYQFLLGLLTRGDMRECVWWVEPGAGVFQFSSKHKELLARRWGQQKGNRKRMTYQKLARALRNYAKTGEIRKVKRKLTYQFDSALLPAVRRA
# ETV5, sequence (P41161 whole entry): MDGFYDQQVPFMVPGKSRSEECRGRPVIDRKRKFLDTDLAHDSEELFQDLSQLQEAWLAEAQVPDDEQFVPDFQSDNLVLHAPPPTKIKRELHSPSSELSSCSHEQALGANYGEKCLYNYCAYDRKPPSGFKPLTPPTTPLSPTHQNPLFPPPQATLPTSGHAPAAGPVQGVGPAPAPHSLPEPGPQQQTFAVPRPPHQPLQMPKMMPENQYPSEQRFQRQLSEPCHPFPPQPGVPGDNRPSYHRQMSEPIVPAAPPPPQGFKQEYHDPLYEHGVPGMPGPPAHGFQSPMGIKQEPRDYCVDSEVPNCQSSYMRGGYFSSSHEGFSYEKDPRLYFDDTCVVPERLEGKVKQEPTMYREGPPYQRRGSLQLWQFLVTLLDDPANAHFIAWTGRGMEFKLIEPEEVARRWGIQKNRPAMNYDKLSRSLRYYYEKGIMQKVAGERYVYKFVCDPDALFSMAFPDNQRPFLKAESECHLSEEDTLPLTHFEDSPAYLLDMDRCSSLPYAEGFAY
sequence,measurement,setting,value
GTTCTC,binding signal,FLI1,"1.36 fold enrichment (6-mer frequency, TF over GST control)"
same,binding signal,ELK1,"1.18 fold enrichment (6-mer frequency, TF over GST control)"
same,binding signal,GABPA,"1.4 fold enrichment (6-mer frequency, TF over GST control)"
same,binding signal,ERG,"1.27 fold enrichment (6-mer frequency, TF over GST control)"
same,binding signal,ELF1,"1.28 fold enrichment (6-mer frequency, TF over GST control)"
same,binding signal,EHF,"1.22 fold enrichment (6-mer frequency, TF over GST control)"
same,binding signal,SPI1,"1.33 fold enrichment (6-mer frequency, TF over GST control)"
same,binding signal,SPIB,"1.35 fold enrichment (6-mer frequency, TF over GST control)"
same,binding signal,ELK3,"1.19 fold enrichment (6-mer frequency, TF over GST control)"
same,binding signal,FEV,"1.32 fold enrichment (6-mer frequency, TF over GST control)"
same,binding signal,ETV5,"1.32 fold enrichment (6-mer frequency, TF over GST control)"
same,binding signal,HSF1,"2.29 fold enrichment (6-mer frequency, TF over GST control)"
same,binding signal,SPIC,"1.36 fold enrichment (6-mer frequency, TF over GST control)"
same,binding signal,ELF4,"1.28 fold enrichment (6-mer frequency, TF over GST control)"
same,binding signal,ELK4,"1.27 fold enrichment (6-mer frequency, TF over GST control)"
same,binding signal,ETV2,"1.33 fold enrichment (6-mer frequency, TF over GST control)"
same,binding signal,ELF3,"1.3 fold enrichment (6-mer frequency, TF over GST control)"
same,binding signal,CRX,"1.28 fold enrichment (6-mer frequency, TF over GST control)"
same,binding signal,ETV1,"1.34 fold enrichment (6-mer frequency, TF over GST control)"
